High-throughput results deposited in PubChem BioAssay by National Center for Advancing Translational Sciences (NCATS).
Marburg entry inh: blocks Marburg virus binding to or entry into cells; Potency, µM (series often up to 37.8 µM), for the others: at the top dose activity change, negative = inhibition, most hits filed as inhibitors; 1.8% of 300,000 active; AID 540276; Marburg virus pseudotyped entry inhibition, cell reporter; calls by dose curve; tested in HEK293 cells; note: potency is the fitted concentration of half-maximal effect
Vaccinia Venus: vaccinia inhibition (Venus reporter); 0.46% of 330,000 active; Vaccinia virus Venus reporter expression, fluorescence; Potency, µM (doses to about 36.5 µM), for inactives: at the highest dose activity change, negative = inhibition, actives largely listed as inhibitors; AID 720580; calls by dose curve; tested in A549 cells; note: potency is the fitted concentration of half-maximal effect; nearly all actives have a fitted effect of over 30% in size
Lassa entry inh: Lassa virus entry inhibition. 1.2% of 300,000 active. Potency, µM (doses to about 37.9 µM), for the others: top-dose activity change, negative = inhibition, actives largely listed as inhibitors. Lassa virus pseudotype entry inhibition, cell reporter; calls by dose curve; tested in HEK293 cells; note: potency is the fitted concentration of half-maximal effect; nearly all actives have a fitted effect of over 50% in size
FMDV inh: antivirals against foot and mouth disease virus; FMDV antiviral cell-based qHTS; Potency, µM (top dose mostly 57.9 µM), for the others: at the top dose activity change, negative = inhibition, hits mostly inhibitors; 1.2% of 410,000 active; AID 1159524; calls by dose curve; tested in HEK293T cells; note: read-out not given here; potency is the fitted concentration of half-maximal effect; nearly all actives have a fitted effect of over 45% in size
HCMV inh: human cytomegalovirus inhibition; activity change, negative = inhibition, % at 57.5 µM; 4.5% of 410,000 active; HFF cells, HCMV-luciferase reporter, 72 h; stronger effect = lower value; in the data active = activity change below about -60%; inconclusive = no clear call, values can overlap the other calls; inactive = above about -39%
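Luciferase read-out from HCMV-luciferase-infected HFFs (MOI 1 PFU/cell) 72 h post infection at 37C; compounds added after 16 h cell attachment; activity normalized between buffer-only basal and Salinomycin (10uM) inhibitor controls.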
VACV mCherry inh: inhibitors of vaccinia virus infection (mCherry reporter signal); Vaccinia virus mCherry reporter infection, fluorescence; Potency, µM (titrated, usually from 36.5 µM), for inactives: at the highest dose activity change, negative = inhibition, actives largely listed as inhibitors; 0.63% of 310,000 active; calls by dose curve; tested in A549 cells; note: potency is the fitted concentration of half-maximal effect; nearly all actives have a fitted effect of over 35% in size
* = called active by the depositor; i = inactive; u = inconclusive; x = no result given; ! = not confirmed by another sample; [ ] = remark or other dose. Shown are actives, neighbours in structure and some others; about 6.5% of the full set was active somewhere. % is set by controls: 0 for no effect and ±100 for the full control effect.

SMILES	Marburg entry inh	Vaccinia Venus	Lassa entry inh	FMDV inh	HCMV inh	VACV mCherry inh
CN(CC(=O)Nc1cccc(S(=O)(=O)N2CCOCC2)c1)CC(=O)Nc1ccc(Cl)c(C(F)(F)F)c1	u	u	u	u	-75*	-30%
CC1Cc2ccccc2N1C(=O)CSc1nc2c(c(=O)n(C)c(=O)n2C)n1Cc1ccccc1 (stereo not given)	u	-3%	u	-12%	-97*	-13%
Cc1ccc(-n2ncc3c(SCc4ccccn4)ncnc32)c(C)c1	u	5%	0.56µM*	u	-101*	5µM*
CCC(C)[C@H]1CNC(=S)N1CCc1cccc2ccccc12 (stereo not given in full)	x	-10%	x	-2%	21	u
Cc1ccc(S(=O)(=O)N(C)C[C@@H]2OCc3ccccc3-c3c(n(C)c4ccccc34)C(=O)N([C@H](C)CO)C[C@@H]2C)cc1	x	u	x	-13%	-60*	-14%
O=C(c1ccc(S(=O)(=O)Cc2cc(F)ccc2F)c([N+](=O)[O-])c1)N1CCCC1	u	-9%	7%	0%	-75*	-26%
O=C(CN1C(=O)NC2(CCOc3ccccc32)C1=O)c1cccs1 (stereo not given)	-1%[46.1 µM]	-5%	17%[46.1 µM]	1%	16	1%
O=C(O)CCCn1c(O)c(C=C2N=c3ccccc3=N2)sc1=S	x	x	x	-29%	u	x
Cc1ccc(NC(=O)Cn2c(=O)n(CCC(=O)N3CCc4ccccc4C3)c(=O)c3ccccc32)c(C)c1	-3%[46.1 µM]	-14%	-22%[46.1 µM]	-9%	-65*	-15%
COc1ccc(NC(=O)c2cc(C3CCCCN3S(=O)(=O)Cc3ccccc3)on2)cn1 (stereo not given)	x	-8%	x	47%	102	i
C[C@@]12C(=O)OC(=O)[C@]1(C)C1CCC2O1	x	1.3µM*	x	u	-99*	1.1µM*
O=C(O)CCn1c2c(c3ccccc31)CCCC2	23%	x	-4%	-17%	14	x
O=S(=O)(c1cccc(-c2csc(-c3cccnc3)n2)c1)N1CCOCC1	-11%[46.1 µM]	-10%	-23%	-9%	u	-12%
N#CC(c1ccc(Cl)cc1)c1ccc(Cl)nn1 (stereo not given)	u	-15%	13%	6%	-82*	i
Cc1nnc2ccc(-c3cccc(C(F)(F)F)c3)nn12	x	-14%	x	-10%	-32	-13%
CC(C)(C)OC(=O)NCCCC[C@@H](C(=O)NCCCCCCCCCCC(=O)N1CCN(C(=O)OC(C)(C)C)CC1)n1cc(CCO)nn1	x	u	x	14µM*	-21	-5%
CCN(CC)S(=O)(=O)c1ccc(-c2nnco2)cc1	0%	-5%	-2%	-4%	24	-17%
Clc1cccc(CNc2ccn3nc(-c4cccc(Cl)c4)cc3n2)c1	x	-4%	x	5%	72	-5%
Cc1cc(O)cc2c1C1CCC3(C)C(O)CCC3C1C=C2 (stereo not given)	-26%[46.1 µM]	u	-27%[46.1 µM]	-8%	55	4.5µM*
COc1ccc(CCNC(=O)c2nnn(-c3ccc4c(c3)OCCO4)c2N)cc1OC	u	x	u	3.5µM*	-75*	x
CCOc1ccc(CCNC(=O)CS(=O)(=O)Cc2nc(-c3ccccc3F)oc2C)cc1	u	-20%	1%[46.1 µM]	-28%	-66*	i
Cc1ccc(C(=O)N[C@@H](C)CN2C3=NC[C@@H](Cc4ccccc4)N3C[C@H]2Cc2ccc(O)cc2)cc1Br	x	u	x	u	11	u
CCNC(=S)N/N=C/c1cccc(/C=N/NC(=S)NCC)c1	-14%[46.1 µM]	9%	6%	-7%	-37	16%
CCN(CC)C(=O)c1cccc(-c2csc(C(O)c3cccc(Cl)c3)n2)c1 (stereo not given)	x	-11%	x	28µM*	u	i
CCOc1ccccc1NC(=O)C(CC(C)C)NC(=O)C1CCCCC1 (stereo not given)	-16%	x	16%	35%	58	x
CC(=O)Nc1ccc(-c2ccnc3c2CC(C(=O)NCc2ccco2)O3)cc1 (stereo not given)	x	u	x	-14%	-70*	u
COC(=O)c1ccc(OC)c(Cn2c(=O)n(-c3cccc(Cl)c3)c(=O)c3c2c2cc(C)ccc2n3C)c1	-15%[46.1 µM]	-2%	5%[46.1 µM]	-10%	5	2%
CCOC(=O)c1[nH]ncc1CN1CCc2ccc(NC(=O)C3CCCO3)cc2C1 (stereo not given)	8%	-3%	8%	-5%	8	-7%
CCc1cccc(C)c1NC(=O)c1cc(C)nc2c1c(C)nn2-c1cccc(Cl)c1C	x	-4%	1%[46.1 µM]	-10%	1	-3%
